From PubChem BioAssay (EPA / NIEHS)
Records with an inconclusive call do not appear. Calls of active or inactive are those of the source. How the source made its calls: active means hit-call score of the fitted dose curve at least 0.9, where 1 is the maximum; inconclusive means response in the unintended direction; inactive means score below 0.9.

Assays:
[1] = biological target: Cellular tumor antigen p53 (Homo sapiens) (UniProt P04637); assay: TOX21_p53_BLA_p2_ratio: Tox21 HCT-116 p53 Agonism Beta-lactamase Assay, Ratio, Phase 2 (AID 2283592)
How it was run: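 Cleaved-to-uncleaved substrate ratio (460 vs 530 nm) measured in HCT116 cells with an inducible beta-lactamase reporter linked to p53 activity. Compounds incubated 16 h at 37C before 2 h room-temperature CCF4-AM loading.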

[2] = TOX21_p53_BLA_p3_viability: Viability Assessment in the Tox21 HCT-116 p53 Agonism Beta-lactamase Assay, Phase 3 (AID 2283593);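 further: cells exposed to compound for 16 h before reading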
How it was run: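 HCT116 cells, 4000/well, dosed 5 h after plating by pin transfer (217-fold dilution from DMSO stock) and incubated 16 h at 37C, 5% CO2. Viability read as ATP luminescence with CellTiter-Glo after 30 min at room temperature.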

[3] = biological target: Cellular tumor antigen p53 (Homo sapiens) (UniProt P04637); assay: TOX21_p53_BLA_p3_ratio: Tox21 HCT-116 p53 Agonism Beta-lactamase Assay, Ratio, Phase 3 (AID 2283596)
How it was run: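 Cells were seeded at 4000/well, rested 5 h at 37C, then dosed with DMSO compound solutions (217-fold dilution) for 16 h. CCF4-AM substrate was loaded for 2 h at room temperature, and the 460/530 nm emission ratio was fitted for gain of signal versus DMSO.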

[4] = TOX21_p53_BLA_p4_viability: Viability Assessment in the Tox21 HCT-116 p53 Agonism Beta-lactamase Assay, Phase 4 (AID 2283597);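 further: hits lower the luminescence signal meaning cytotoxicity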
How it was run: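 Viability is taken as cellular ATP: after 16 h compound exposure of HCT116 cells and a 2 h room-temperature CCF4-AM substrate step, CellTiter-Glo reagent is added and luminescence is measured 30 min later.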

[5] = TOX21_p53_BLA_p5_viability: Viability Assessment in the Tox21 HCT-116 p53 Agonism Beta-lactamase Assay, Phase 5 (AID 2283600)
How it was run: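 Viability is taken from cellular ATP content, measured by luciferase luminescence in the same wells after the beta-lactamase ratio read. Cells are seeded at 4000 per well and exposed to DMSO-dissolved compounds, diluted 217-fold, for 16 h.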

[6] = biological target: Cellular tumor antigen p53 (Homo sapiens) (UniProt P04637); assay: TOX21_p53_BLA_p5_ratio: Tox21 HCT-116 p53 Agonism Beta-lactamase Assay, Ratio, Phase 5 (AID 2283599)
How it was run: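 HCT-116 p53-bla cells (4000/well) plated 5 h, dosed with compound (217-fold DMSO dilution) for 16 h at 37 C; CCF4-AM substrate 2 h at room temperature. Activity is the 460/530 nm emission ratio (405 nm excitation), fitted in gain-of-signal direction versus DMSO.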

[7] = biological target: Cellular tumor antigen p53 (Homo sapiens) (UniProt P04637); assay: TOX21_p53_BLA_p4_ratio: Tox21 HCT-116 p53 Agonism Beta-lactamase Assay, Ratio, Phase 4 (AID 2283601)
How it was run: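 HCT-116 p53 beta-lactamase reporter cells (4000/well) preincubated 5 h, then compound (217-fold dilution of DMSO stock) for 16 h at 37C. CCF4-AM substrate added 2 h at room temperature; 460/530 nm emission ratio fitted upward versus DMSO.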

Measured: AC50

Cellular tumor antigen p53 (Homo sapiens), sequence (P04637 whole entry, looked up): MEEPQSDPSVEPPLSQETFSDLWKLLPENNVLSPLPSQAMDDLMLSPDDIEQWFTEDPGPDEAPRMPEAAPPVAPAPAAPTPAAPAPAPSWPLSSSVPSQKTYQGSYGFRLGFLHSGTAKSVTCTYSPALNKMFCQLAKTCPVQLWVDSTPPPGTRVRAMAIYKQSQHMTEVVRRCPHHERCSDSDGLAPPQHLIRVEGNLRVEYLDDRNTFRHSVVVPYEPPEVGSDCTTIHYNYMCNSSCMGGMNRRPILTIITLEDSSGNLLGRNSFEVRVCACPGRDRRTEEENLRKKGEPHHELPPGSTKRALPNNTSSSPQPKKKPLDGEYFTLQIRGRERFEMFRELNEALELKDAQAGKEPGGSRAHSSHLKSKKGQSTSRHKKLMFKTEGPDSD

CS(=O)(=O)Nc1cc2occ(NC=O)c(=O)c2cc1Oc1ccccc1
not listed: [6] | [7]
inactive: all other assays above

Nc1ccn(C2CO[C@H](CO)O2)c(=O)n1 (some centres undefined)
active: [1] 0.0586 nM | [3] 0.0596 nM | [6] 0.329 nM | [7] 0.0816 nM
inactive: [2] | [4]

c1cnc2c(n1)CCCC2
not listed: [5]
inactive: all other assays above

CC(=O)O[Si](C)(OC(C)=O)OC(C)=O
not listed: [5]
inactive: all other assays above

CCCc1c2oc(C(=O)O)cc(=O)c2cc2c(=O)cc(C(=O)O)n(CC)c12
not listed: [5]
inactive: all other assays above

COc1ccccc1C=CC=O
not listed: [5]
inactive: all other assays above

CO[C@@H]1[C@@H](OC)[C@H](C)[C@@](O)(CC(=O)O)O[C@H]1[C@H](C)[C@H]1O[C@@]2(CC[C@@](C)([C@H]3CC[C@@](C)([C@@H]4O[C@@H]([C@H]5O[C@](C)(O)[C@H](C)C[C@@H]5C)C[C@@H]4OC4C[C@H](OC)[C@@H](OC)[C@H](C)O4)O3)O2)C[C@H](O)[C@H]1C (some centres undefined)
active: [1] 8980 nM | [6] 16700 nM
not listed: [5]
inactive: all other assays above

CCO[Si](CC(C)C)(OCC)OCC
not listed: [5]
inactive: all other assays above

NNc1ccc(C(=O)O)cc1
not listed: [5]
inactive: all other assays above

CCN(CC)C(=O)Nc1ccc(OCC(O)CNC(C)(C)C)c(C(C)=O)c1 (centres undefined)
not listed: [6] | [7]
inactive: all other assays above

CO[C@@H]1[C@@H](OC(N)=O)[C@@H](O)[C@H](Oc2ccc3c(O)c(NC(=O)c4ccc(O)c(CC=C(C)C)c4)c(=O)oc3c2C)OC1(C)C
not listed: [6] | [7]
inactive: all other assays above

CN1[C@@H]2CC[C@H]1CC(OC(c1ccccc1)c1ccccc1)C2 (some centres undefined)
not listed: [6]
inactive: all other assays above

NC(Cc1ccc(F)cc1)C(=O)O (centres undefined)
not listed: [5]
inactive: all other assays above

CC(C)=C1CC[C@@H](C)CC1=O
not listed: [5]
inactive: all other assays above

O=NN(CCCl)C(=O)NC1CCCCC1
not listed: [6] | [7]
inactive: all other assays above

Cc1cc(C2CCCCC2)n(O)c(=O)c1
not listed: [5]
inactive: all other assays above

CC(C)(O)CCCC1=CCC(C=O)CC1 (centres undefined)
not listed: [6] | [7]
inactive: all other assays above

CCCCC(O)c1ccccc1 (centres undefined)
active: [2] 30600 nM
not listed: [6]
inactive: all other assays above

CC(=O)CC(=O)c1ccccc1
not listed: [4]
inactive: all other assays above

C=C[C@]1(C)C[C@@H](OC(=O)CO)[C@]2(C)[C@H](C)CC[C@]3(CCC(=O)[C@H]32)[C@@H](C)[C@@H]1O
not listed: [6]
inactive: all other assays above

CCSC(=O)N(CC)CC
inactive: [1] | [2] | [3] | [6]

CC(=O)NC(Cc1ccccc1)C(=O)O (centres undefined)
not listed: [6]
inactive: all other assays above

O=C(NCCO[N+](=O)[O-])c1cccnc1
not listed: [6]
inactive: all other assays above

CCc1cc(S(=O)(=O)O)c2cc(C(C)C)cccc1-2
not listed: [4]
inactive: all other assays above

COc1cc2c3cc1Oc1cc(ccc1O)C[C@@H]1c4c(cc(OC)c(O)c4Oc4ccc(cc4)C[C@@H]3N(C)CC2)CC[N+]1(C)C
not listed: [4]
inactive: all other assays above

C=COCC(C)C
inactive: [1] | [2] | [3] | [6]

O=P(O)(O)OC(Cn1cncn1)(Cn1cncn1)c1ccc(F)cc1F
not listed: [4] | [7]
inactive: all other assays above

NCCCC[C@H](N[C@@H](CCc1ccccc1)C(=O)O)C(=O)N1CCC[C@H]1C(=O)O
not listed: [6]
inactive: all other assays above

O=S(O)(O)=S
not listed: [6]
inactive: all other assays above
